# In PubChem BioAssay (Tox21):
# Several values for one entry are separate records, joined by “and”; a condition that tells them apart may be missing. Identical values can stand only once. A number with no mark means an inactive call. Results filed as inconclusive are left out. Where a call stands in place of a potency, no number is given. Activity calls are given as the source filed them. Unless noted, calls follow the shape of the dose curve; as a rule, active = well fitted curve in the direction sought with a large enough effect in the repeat runs; inconclusive = weak or mixed curves; inactive = no such curve, though single readings can be large; an effect the other way counts as inactive or inconclusive.
# Tests used:
# [1] = qHTS assay to identify small molecule agonists of the hypoxia (HIF-1) signaling pathway - cell viability counter screen (AID 1224844; calls by dose curve; also: nearly all actives have a fitted effect of over 50% in size)
# Summary of the method: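 Tox21 10K compounds were added to HRE-bla ME-180 cells (0.5% dialyzed FBS) and incubated 17 hrs at 37C; ATP-based CellTiter-Glo luminescence then reported cell viability in the same wells.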
# [2] = qHTS assay to identify small molecule agonists of H2AX (AID 1224845; active = well fitted activation curve with a large enough effect in the signal ratio in the repeat runs, not every such curve was filed as active; the % refers to the signal ratio)
# Summary of the method: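 Wild-type CHO-K1 cells plated overnight, then exposed 3 hr at 37C to compounds at 15 concentrations (0.76% DMSO). Lysed, then HTRF anti-pH2AX(S139)-cryptate/anti-H2AX-d2 detection after 24 hr at room temperature; emissions 665 and 620 nm.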
# [3] = qHTS assay to identify small molecule agonists of the hypoxia (HIF-1) signaling pathway (AID 1224846; active = well fitted activation curve with a large enough effect in the signal ratio in the repeat runs, not every such curve was filed as active; the % refers to the signal ratio)
# Summary of the method: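 Steps: seed ME-180 HRE-bla cells (2,000/well, 0.5% dialyzed FBS); incubate 5 hrs at 37C; pin-transfer compounds or DMSO; incubate 17 hrs; add LiveBLAzer B/G substrate CCF4-AM; measure reporter activation by FRET.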
# [4] = qHTS assay to identify small molecule agonists of H2AX - cell viability counter screen (AID 1224847; calls by dose curve; also: top concentration of the series differs between compounds; nearly all actives have a fitted effect of over 30% in size)
# Summary of the method: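 We seed wild-type CHO-K1 cells overnight, treat them for 3 hr at 37C with compounds in 15-concentration series, and quantify remaining viability by CellTiter-Glo luminescence.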
# [5] = qHTS RealTime-Glo MT Cell Viability Assay in HepG2 cells - 24 hour (AID 1224867); also: nearly all actives have a fitted effect of over 50% in size
# Summary of the method: (§1)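 Cells + NanoLuc/prosubstrate dispensed (600 cells/well) → 5 h at 37 C/5% CO2 → compounds in DMSO transferred → 40 h incubation at 37 C, luminescence read at 0, 8, 16, 24, 32, 40 h.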
# [6] = qHTS RealTime-Glo MT Cell Viability Assay in HEK293 cells - 32 hour (AID 1224868); also: nearly all actives have a fitted effect of over 50% in size; also: potency is read from the fitted curve at half-maximal effect; as to activity change, negative = cytotoxic: top concentration of the series differs between compounds
# Summary of the method: (§2)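 Tox21 10K qHTS, HEK293, 600 cells/well, RealTime-Glo reagent co-dispensed with cells; 5 h preincubation, compound by pintool, 37 C, luminescence at 0–40 h.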
# [7] = A CellTox Green Cytotoxicity Assay to monitor cytotoxicity in HEK293 cells - 0 hour (AID 1224869); also: nearly all actives have a fitted effect of over 50% in size
# Summary of the method: (§3)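 Cytotoxicity was tracked continuously in HEK293 cells by a DNA-binding dye excluded from viable cells. Compounds were transferred in DMSO 5 h after seeding; fluorescence was recorded at intervals up to 40 h.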
# [8] = qHTS RealTime-Glo MT Cell Viability Assay in HepG2 cells - 40 hour (AID 1224870); also: nearly all actives have a fitted effect of over 50% in size
# Summary of the method: (§4)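 HepG2 cells mixed with RealTime-Glo MT reagents (NanoLuc plus cell-permeant prosubstrate) were seeded at 600 cells/well, incubated 5 h at 37 C/5% CO2, then pinned with compounds in DMSO; nonlytic luminescence tracked viability during 40 h treatment.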
# [9] = A CellTox Green Cytotoxicity Assay to monitor cytotoxicity in HEK293 cells - 40 hour (AID 1224871); also: nearly all actives have a fitted effect of over 45% in size
# Summary of the method: as §3
# [10] = qHTS RealTime-Glo MT Cell Viability Assay in HepG2 cells - 8 hour (AID 1224873); also: nearly all actives have a fitted effect of over 55% in size
# Summary of the method: as §4
# [11] = qHTS RealTime-Glo MT Cell Viability Assay in HEK293 cells - 40 hour (AID 1224874); conditions: RealTime-Glo luminescence; max response: stronger effect = lower value; also: nearly all actives have a fitted effect of over 50% in size; also: potency is read from the fitted curve at half-maximal effect
# Summary of the method: (§5)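 Nonlytic bioluminescent viability monitoring. HEK293 at 600 cells/well with reagent; 5 h settle; compound transfer by pintool; plates held at 37 C and read at set time points.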
# [12] = A CellTox Green Cytotoxicity Assay to monitor cytotoxicity in HEK293 cells - 24 hour (AID 1224875); also: series mostly up to about 77 µM; nearly all actives have a fitted effect of over 45% in size
# Summary of the method: as §3
# [13] = A CellTox Green Cytotoxicity Assay to monitor cytotoxicity in HepG2 cells - 16 hour (AID 1224876); also: nearly all actives have a fitted effect of over 45% in size; also: potency is read from the fitted curve at half-maximal effect
# Summary of the method: (§6)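 Real-time, homogeneous cytotoxicity readout: dead-cell DNA staining by CellTox Green in HepG2 monolayers, fluorescence measured at timed intervals up to 40 h of continuous compound exposure.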
# [14] = qHTS RealTime-Glo MT Cell Viability Assay in HepG2 cells - 32 hour (AID 1224877); also: nearly all actives have a fitted effect of over 55% in size
# Summary of the method: as §1
# [15] = A CellTox Green Cytotoxicity Assay to monitor cytotoxicity in HepG2 cells - 24 hour (AID 1224878); also: nearly all actives have a fitted effect of over 45% in size
# Summary of the method: as §6
# [16] = A CellTox Green Cytotoxicity Assay to monitor cytotoxicity in HepG2 cells - 40 hour (AID 1224879); also: nearly all actives have a fitted effect of over 40% in size
# Summary of the method: as §6
# [17] = qHTS RealTime-Glo MT Cell Viability Assay in HEK293 cells - 0 hour (AID 1224880)
# Summary of the method: as §5
# [18] = qHTS RealTime-Glo MT Cell Viability Assay in HEK293 cells - 16 hour (AID 1224872)
# Summary of the method: as §2
smiles,measurement,setting,value
CCCCCCCCCCCCN=C(N)N,"activity change, negative = cytotoxicity",[1],-8.49% [at 2.72 µM]
same,activation (H2AX phosphorylation),[2],-1.39% [at 5.45 µM]
same,activation,[3],0.622% [at 2.67 µM]
same,"activity change, negative = cytotoxicity",[4],-0.757% [at 5.43 µM]
same,"activity change, negative = cytotoxicity",[5],-4.51% [at 2.72 µM]
same,Potency,[6],1200 nM (active)
same,cytotoxicity,[7],9.65% [at 2.72 µM]
same,"activity change, negative = cytotoxic",[8],1.81% [at 2.72 µM]
same,cytotoxicity increase,[9],10.9% [at 2.72 µM]
same,"viability change, negative = cytotoxic",[10],-3.99% [at 2.72 µM]
same,Potency,[11],1070 nM (active)
same,activity change,[12],"11.7% [at 2.72 µM, stronger effect = higher value]"
same,cytotoxicity increase,[13],-5.75% [at 2.72 µM]
same,"activity change, negative = cytotoxic",[14],-5.5% [at 2.72 µM]
same,cytotoxicity,[15],-6.79% [at 2.72 µM]
same,cytotoxicity increase,[16],-4.41% [at 2.72 µM]
same,"activity change, negative = cytotoxicity",[17],2.39% [at 2.72 µM]
SCc1ccccc1,Potency,[1],inactive
same,Potency,[2],inactive
same,outcome,[3],inactive
same,Potency,[4],inactive
same,Potency,[5],inactive
same,Potency,[7],inactive
same,Potency,[8],inactive
same,Potency,[9],inactive
same,Potency,[18],inactive
same,Potency,[10],inactive
same,max response,[11],5.57%
same,Potency,[12],inactive
same,Potency,[13],inactive
same,Potency,[14],inactive
same,Potency,[15],inactive
same,Potency,[16],inactive
same,outcome,[17],inactive
C=CC(=O)OCC,Potency,[1],inactive
same,Potency,[2],inactive
same,outcome,[3],inactive
same,Potency,[4],inactive
same,Potency,[5],inactive
same,Potency,[7],inactive
same,Potency,[8],inactive
same,Potency,[9],inactive
same,Potency,[18],inactive
same,Potency,[10],inactive
same,max response,[11],-11.3%
same,Potency,[12],inactive
same,Potency,[13],inactive
same,Potency,[14],inactive
same,Potency,[15],inactive
same,Potency,[16],inactive
same,outcome,[17],inactive
O=C(Cc1ccccc1)c1ccccc1,Potency,[1],inactive
same,Potency,[2],inactive
same,outcome,[3],inactive
same,Potency,[4],inactive
same,Potency,[5],inactive
same,Potency,[6],inactive
same,Potency,[7],inactive
same,Potency,[8],inactive
same,Potency,[9],inactive
same,Potency,[18],inactive
same,Potency,[10],inactive
same,max response,[11],4.41%
same,Potency,[12],inactive
same,Potency,[13],inactive
same,Potency,[14],inactive
same,Potency,[15],inactive
same,outcome,[17],inactive
NC(=S)c1c(Cl)cccc1Cl,Potency,[1],inactive
same,Potency,[2],inactive
same,outcome,[3],inactive
same,Potency,[4],inactive
same,Potency,[5],inactive
same,Potency,[7],inactive
same,Potency,[8],inactive
same,Potency,[9],inactive
same,Potency,[18],inactive
same,Potency,[10],inactive
same,max response,[11],-2.31%
same,Potency,[12],inactive
same,Potency,[13],inactive
same,Potency,[14],inactive
same,Potency,[15],inactive
same,Potency,[16],inactive
same,outcome,[17],inactive
O=C(O)C(F)(F)C(F)(F)C(F)(F)C(F)(F)C(F)(F)F,Potency,[1],inactive
same,Potency,[2],inactive
same,outcome,[3],inactive
same,Potency,[4],inactive
same,Potency,[5],inactive
same,Potency,[7],inactive
same,Potency,[8],inactive
same,Potency,[9],inactive
same,Potency,[18],inactive
same,Potency,[10],inactive
same,max response,[11],-1.16%
same,Potency,[12],inactive
same,Potency,[13],inactive
same,Potency,[14],inactive
same,Potency,[15],inactive
same,Potency,[16],inactive
same,outcome,[17],inactive
CCCCC#N,Potency,[1],inactive
same,Potency,[2],inactive
same,outcome,[3],inactive
same,Potency,[4],inactive
same,Potency,[5],inactive
same,Potency,[6],inactive
same,Potency,[7],inactive
same,Potency,[8],inactive
same,Potency,[9],inactive
same,Potency,[18],inactive
same,Potency,[10],inactive
same,max response,[11],-2.33%
same,Potency,[12],inactive
same,Potency,[13],inactive
same,Potency,[14],inactive
same,Potency,[15],inactive
same,Potency,[16],inactive
same,outcome,[17],inactive
CNC(=O)Oc1cccc(N=CN(C)C)c1,Potency,[1],inactive
same,Potency,[2],inactive
same,outcome,[3],inactive
same,Potency,[4],inactive
same,Potency,[5],inactive
same,Potency,[6],inactive
same,Potency,[7],inactive
same,Potency,[8],inactive
same,Potency,[9],inactive
same,Potency,[18],inactive
same,Potency,[10],inactive
same,max response,[11],7.04%
same,Potency,[12],inactive
same,Potency,[13],inactive
same,Potency,[14],inactive
same,Potency,[15],inactive
same,Potency,[16],inactive
same,outcome,[17],inactive
Cc1nc(N(C)C)nc(OC(=O)N(C)C)c1C,Potency,[1],inactive
same,Potency,[2],inactive
same,outcome,[3],inactive
same,Potency,[4],inactive
same,Potency,[5],inactive
same,Potency,[6],inactive
same,Potency,[7],inactive
same,Potency,[8],inactive
same,Potency,[9],inactive
same,Potency,[18],inactive
same,Potency,[10],inactive
same,max response,[11],2.7%
same,Potency,[12],inactive
same,Potency,[13],inactive
same,Potency,[14],inactive
same,Potency,[15],inactive
same,Potency,[16],inactive
same,outcome,[17],inactive
C=CC(C)(CCC=C(C)C)OC(=O)c1ccccc1N (stereo unspecified),Potency,[1],inactive
same,Potency,[2],inactive
same,outcome,[3],inactive
same,Potency,[4],inactive
same,Potency,[5],inactive
same,Potency,[6],inactive
same,Potency,[7],inactive
same,Potency,[8],inactive
same,Potency,[9],inactive
same,Potency,[18],inactive
same,Potency,[10],inactive
same,max response,[11],-1.39%
same,Potency,[12],inactive
same,Potency,[13],inactive
same,Potency,[14],inactive
same,Potency,[15],inactive
same,Potency,[16],inactive
same,outcome,[17],inactive
CCC(C)(C)O,Potency,[1],inactive
same,Potency,[2],inactive
same,outcome,[3],inactive
same,Potency,[4],inactive
same,Potency,[5],inactive
same,Potency,[6],inactive
same,Potency,[7],inactive
same,Potency,[8],inactive
same,Potency,[9],inactive
same,Potency,[18],inactive
same,Potency,[10],inactive
same,max response,[11],6.83%
same,Potency,[12],inactive
same,Potency,[13],inactive
same,Potency,[14],inactive
same,Potency,[15],inactive
same,Potency,[16],inactive
same,outcome,[17],inactive
CN(C)N,Potency,[1],inactive
same,Potency,[2],inactive
same,outcome,[3],inactive
same,Potency,[4],inactive
same,Potency,[5],inactive
same,Potency,[6],inactive
same,Potency,[7],inactive
same,Potency,[8],inactive
same,Potency,[18],inactive
same,Potency,[10],inactive
same,max response,[11],6.16%
same,Potency,[13],54900 nM (active)
same,Potency,[14],inactive
same,outcome,[17],inactive
Nc1cccc2ccccc12,Potency,[1],inactive
same,Potency,[2],inactive
same,outcome,[3],inactive
same,Potency,[4],inactive
same,Potency,[5],inactive
same,Potency,[6],inactive
same,Potency,[7],inactive
same,Potency,[8],inactive
same,Potency,[9],inactive
same,Potency,[18],inactive
same,Potency,[10],inactive
same,max response,[11],-9.7% and -1.99%
same,Potency,[12],inactive
same,Potency,[13],inactive
same,Potency,[14],inactive
same,Potency,[15],inactive
same,Potency,[16],inactive
same,outcome,[17],inactive
CCC(C)Cl (stereo unspecified),Potency,[1],inactive
same,Potency,[2],inactive
same,outcome,[3],inactive
same,Potency,[4],inactive
same,Potency,[5],inactive
same,Potency,[7],inactive
same,Potency,[8],inactive
same,Potency,[9],inactive
same,Potency,[18],inactive
same,Potency,[10],inactive
same,max response,[11],9.33%
same,Potency,[12],inactive
same,Potency,[13],inactive
same,Potency,[14],inactive
same,Potency,[15],inactive
same,Potency,[16],inactive
same,outcome,[17],inactive
